Drawing on PubChem BioAssay (NCI), this text covers growth for 40 compounds.

This is part of a sample that, as a whole, favours compounds with a hit. Of some 83,000 tested, about 20% had one in any assay.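 Assay: single dose, 48 h. Readout: percent growth (0 = no net growth; negative = cell death). Active: <10.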 Values without a mark were called inactive. Calls of active or inactive are those of the source.

This assay concerns HL-60(TB) leukemia. Put plainly: NCI-60 one-dose screen, 48 h (100 = growth as untreated, 0 = no growth, -100 = all killed). To be noted: 10 µM unless noted.
Consider `CCOC(=O)c1ccc(Nc2nc(NN)nc(-c3ccc(OC)cc3)c2C#N)cc1`, for which the growth was 103%.
Next, `Cc1ccc(S(=O)(=O)c2nc(S(=O)(=O)c3ccc(C)cc3)c(N3CCN(C)CC3)s2)cc1`: 17.8%; `O=C(CSc1nnc(-c2ccc(-c3nc4ccccc4[nH]3)cc2)o1)Nc1ccccc1`: 53.5%.
For `COC(=O)/C=C/c1cccc2c1C(=O)NC(C)(c1cc3ccccc3oc1=O)N2` (stereo not given), the growth was 40%.
With `S=C(Nc1ccccc1)Nc1ccc(OCc2nc3ccccc3[nH]2)cc1`, the growth is 20.2%.
With `Clc1cccc(N/N=C/c2c[nH]c3ccc(Br)cc23)n1`, the growth was 5.14% (active).
Next, `O=C(Nc1ccc(OCc2ccc(F)cc2)cc1)Nc1ccc(Cl)c(C(F)(F)F)c1`: -3.24% (active).
Next, `CC1=NN(C2=NC(=O)C(CC(=O)Nc3ccccc3C(F)(F)F)S2)C(c2ccc(N(C)C)cc2)C1` (stereo not given): 10.7%; `COc1cc(C2CC(c3ccccc3)=Nc3c(N)nc(N)nc3N2)ccc1Oc1nc(NCCO)nc(N2CCOCC2)n1` (stereo not given): 93.5%; `O=C(c1ccc(OCCN2CCOCC2)cc1)C1[C@H](c2ccc(Cl)cc2)[C@@H](c2ccccc2)NC12C(=O)Nc1ccc(Br)cc12` (stereo not given in full): -28.5% (active).
`N#Cc1c(-c2ccc(F)cc2)nc(SCc2ccc(F)cc2)nc1N1CCOCC1`: the growth is 85%.
Turning to `COC(=O)CNC(=O)COc1c(OC)c(OC)cc2oc(-c3cccc(C(=O)Nc4ccc(Cl)cc4)c3)cc(=O)c12`, the growth is 101%.
Next, `COC(OC)C1=C(C)OC(N)=C(C#N)C12C(=O)Nc1ccccc12` (stereo not given): 67.6%.
Next, `CCCCSc1nc(Nc2ccc(C(C)=O)cc2)c(C#N)c(-c2ccc(OC)cc2)n1`: 88%; `Cn1cc(-c2cc(N)n3nc(-c4cn(C)c5ncc(Br)cc45)cc3n2)c2cc(Br)cnc21`: -71.2% (active).
Next, `Cc1ccc(C(=O)Nc2cccc(C(=O)NC(=S)Nc3ccc(S(N)(=O)=O)cc3)c2)cc1`: 84.7%; `C/C(=N\Nc1ccc(C(=O)O)cc1)c1cnn(-c2cc(=O)[nH]c3ccc(C)cc23)c1C`: 101%.
As to `Cc1cccc(NC(=O)[C@]23CCC(C)(C)CC2C2=CCC4[C@@]5(C)C[C@@H](O)[C@H](O)[C@@](C)(CO)C5CC[C@@]4(C)[C@]2(C)CC3)c1` (stereo not given in full), the growth was -14.4% (active).
Regarding `CN1C(=O)C(O)(CC(=O)c2cc3ccccc3oc2=O)c2ccccc21` (stereo not given), the growth is 84.4%.
Next, `N#CC1=C(c2ccco2)Nc2c(c(-c3ccccc3)nn2-c2ccccc2)C12C(=O)Nc1ccc(Br)cc12` (stereo not given): 51.1%; `COc1ccc(N=Nc2c(N)nn3c(-c4ccc5c(c4)C=S=C5)ccnc23)cc1`: 37.7%; `CCOC(=O)c1sc(N/N=C(\C)c2ccc3c(c2)Nc2ccccc2S3)nc1C`: 22.1%.
In the case of `Cc1ccc(-c2cc(-c3cc4ccccc4nc3Cl)[nH]c(=O)n2)cc1` it was -32.7% (active); in that of `Cc1ccc2sc3c(c2c1)Oc1nc[nH]c(=O)c1C3c1cccc(F)c1` (stereo not given), 99.3%; in that of `CC(=O)c1cc(C(=O)c2ccc3c(c2)NC(=O)CO3)n2ccc3ccccc3c12`, 94.7%.
In the case of `Cn1cc(-c2cc(N)n3nc(-c4cn(C)c5ccccc45)cc3n2)c2cc(F)ccc21` it was -20.1% (active).
For the compound `CC(Nc1ncnc2ccc(-c3ccc4oc(N)nc4c3)cc12)c1ccccc1` (stereo not given), the growth is -71.4% (active).
In the case of `CC(=O)OC[C@@]1(C)C2CC[C@]3(C)C(CC=C4C5CC(C)(C)CC[C@]5(C(=O)Nc5ccc(Br)cc5)CC[C@]43C)[C@@]2(C)C[C@@H](OC(C)=O)[C@@H]1OC(C)=O` (stereo not given in full), the growth is 32.3%.
Next, `CS(=O)(=O)Nc1cncc(-c2ccc3ncnc(NCc4ccccc4)c3c2)c1`: 54.6%; `O=C(Nc1ccc(OCC(=O)c2ccc(Cl)cc2)cc1)Nc1ccc(Cl)c(C(F)(F)F)c1`: 12.5%; `Cc1ccc2c(c1)C(=O)/C(=C/c1c[nH]c3ccccc13)S2`: 14.9%.
Consider `O=c1[nH]c2ccccc2cc1CSc1ccc(Nc2nccc(-c3ccc(Cl)cc3)n2)cc1`, for which the growth is 74.8%.
Next, `CN(C)c1nc(NCCNS(=O)(=O)c2ccc(C(=O)/C=C/c3ccc(C(F)(F)F)cc3)cc2)nc(N2CCOCC2)n1`: -25.1% (active); `CC1CC(c2ccc(N(C)C)cc2)=NN1c1nc(O)c(C2=c3cc(Br)ccc3=NC2=O)s1` (stereo not given): 68.7%.
In the case of `C[C@@H](Nc1c(C#N)cnc2ccc(-c3cnc4[nH]ncc4c3)cc12)c1ccccc1` it was 35.2%; in that of `CCCS(=O)(=O)N1CCCC(C(=O)Nc2nc3ccc(NC(=O)c4ccc(F)c(OC)c4F)cc3s2)C1` (stereo not given), 27.3%.
Next, `Cn1cc(-c2cc(N)n3nc(-c4c[nH]c5ccccc45)cc3n2)c2ccccc21`: -24.5% (active); `COc1cccc(C(=O)CSc2nc(-c3ccc(OCc4ccccc4)c(OC)c3)c(C#N)c(=O)[nH]2)c1`: 97.2%.
With `N#Cc1ccc(-c2nn(-c3ccc(C(=O)O)cc3)cc2CNc2cc(Cl)cc(C(F)(F)F)c2)cc1`, the growth is 7.71% (active).
Next, `COc1cc(OC)c2c3nc4cc(C)c(C)cc4nc3n(CCN(C)C)c2c1`: 52.9%.
